From PubChem
In the library only some 1.2% were active in any assay of this set; here they are far more common.
NTR1 agonist = agonists of human neurotensin receptor NTR1. activation, % at 20 µM. actives 0.17% (n = 330,000). AID 493036. NTR1-U2OS beta-arrestin-GFP spot imaging, agonist mode;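 active = activation at or above 40% of the spot to cytoplasm intensity ratio, with at least 20 cells analyzed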;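 also: 0% = DMSO without peptide and 100% = 100 nM NTR1 peptide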
Target sequence (P30989 whole entry, looked up): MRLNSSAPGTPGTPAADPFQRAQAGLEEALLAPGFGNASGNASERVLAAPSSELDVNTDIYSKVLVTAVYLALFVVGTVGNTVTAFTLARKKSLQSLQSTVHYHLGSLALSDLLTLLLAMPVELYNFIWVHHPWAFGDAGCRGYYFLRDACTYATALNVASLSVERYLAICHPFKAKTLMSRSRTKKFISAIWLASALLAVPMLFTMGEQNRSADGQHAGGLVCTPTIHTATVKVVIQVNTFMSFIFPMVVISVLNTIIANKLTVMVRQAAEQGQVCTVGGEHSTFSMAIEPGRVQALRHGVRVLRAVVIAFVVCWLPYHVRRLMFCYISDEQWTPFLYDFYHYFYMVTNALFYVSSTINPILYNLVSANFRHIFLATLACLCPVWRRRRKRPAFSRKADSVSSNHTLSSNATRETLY
GRK2 aptamer HTS = human GRK2 inhibition via aptamer displacement. P25098. bead flow cytometry, FAM-aptamer displacement from GRK2. inhibition of aptamer binding, % at 10 µM. actives 0.59% (n = 330,000). AID 488847;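 active = inhibition of aptamer binding above 40%, roughly 3 SD of noise, on plates passing a quality check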;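 also: median bead fluorescence of bound FAM aptamer so fluorescent compounds give negative values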
beta cell repl = induces beta-cell replication in MIN6 cells | MIN6 cells proliferation, ATPlite luminescence, 48 h; cells starved in 0.2% serum; 100% = growth in 10% serum | proliferation, % at 10 µM | actives 0.29% (n = 330,000);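 active = compounds whose signal lies at least 3.5 SD above the mean of all wells on their plate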;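 also: 0% = DMSO-treated cells in low-serum medium and 100% = 10% serum control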
Platelet DG rel = platelet dense granule release activity | human platelet-rich plasma, SFLLRN dense granule ATP release, luminescence | inhibition, %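 (compounds screened at 7.5 µM in platelet-rich plasma)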 | actives 0.22% (n = 300,000) | AID 1663;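 active = mean replicate score, as percent of positive control, at or above 50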
GRK2 CP1 = human GRK2 inhibition confirmation, cherry pick 1; shares compounds with GRK2 aptamer HTS; bead-bound GRK2, FAM-aptamer displacement, flow cytometry; aptamer displacement, % at 10 µM; actives 4% (n = 2,000); AID 504451;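 active = aptamer displacement above 40%, near three times the noise of non-fluorescent compounds, on plates passing quality checks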;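 also: negative values mostly reflect intrinsic compound fluorescence rather than true enhancement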
Aptamer quench SP = aptamer fluorescence quenching in GRK2 counter-screen; Carboxyfluorescein RNA aptamer on beads, flow cytometry quenching; active compounds read low; 2,000 tested, under 10 active; fluorescence response (% of DMSO), % at 10 µM; AID 504580; shares compounds with GRK2 aptamer HTS;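 active = compounds that quench the bead-bound fluorescent RNA probe, cutting fluorescence to under half of the solvent control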;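 also: counterscreen run without GRK2 so only probe quenching by compound is measured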
GRK2 CP2 = confirmation of human GRK2 inhibitors binding RNA aptamer site. 360 tested, under 10 active. shares compounds with GRK2 aptamer HTS. inhibition of aptamer binding, % at 10 µM. bead-bound GRK2, FAM-aptamer displacement, flow cytometry;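 active = inhibition of aptamer binding above 40%, about triple the noise seen with nonglowing compounds, on plates passing quality control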;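 also: negative values mostly come from compounds that fluoresce themselves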
FAM quench SP = counter-screen for GRK2 binding hits: quenchers of fluorescent RNA aptamer | shares compounds with GRK2 aptamer HTS | AID 588494 | carboxyfluorescein RNA aptamer beads, flow cytometry quenching; active compounds read low | 360 tested, under 10 active | fluorescence response vs DMSO, % at 10 µM;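 active = response vs DMSO under 50%, meaning signal dropped by over half, treated as fluorescence quencher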;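 also: labelled aptamer on streptavidin beads without GRK2 as a quench counter-screen; 100% = bead fluorescence of DMSO wells and lower means quenching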
An asterisk follows results filed as active; i = inactive; nt = no result given.

SMILES | NTR1 agonist | GRK2 aptamer HTS | beta cell repl | Platelet DG rel | GRK2 CP1 | Aptamer quench SP | others
COc1cc2sc3cc(NCC[C@@H]4CCCN4C)ccc3c(=O)c2cc1OC | 16 | 77* | -6 | nt | nt | nt | GRK2 CP2=-23;FAM quench SP=97
N#Cc1ccccc1S(=O)(=O)N1CCN(CC(O)COc2ccccc2F)CC1 (configuration not stated) | 0 | 54* | -4 | -7 | -1 | 101
Cc1ccc2nc(NC(=O)c3ccccn3)sc2c1 | 6 | 2 | -6 | 29 | nt | nt
CCC1=NN(C(=O)c2cccc([N+](=O)[O-])c2)C(O)(c2ccc(C)cc2)C1 (configuration not stated) | 0 | 0 | -2 | 3 | nt | nt
O=C(CCSCCC(=O)NCc1ccccc1)NCc1ccccc1 | -1 | 87* | 0 | -3 | 1 | 101
COc1cc(C2C(C#N)=C(N)Oc3c2ccc2ccccc32)ccc1OCC(=O)Nc1cccc(C)c1 (configuration not stated) | 5 | 0 | 0 | 6 | nt | nt
CCOC(=O)C1=C(C)NC(=O)NC1c1ccc(OC(=O)c2ccco2)cc1 (configuration not stated) | -1 | 2 | 1 | 38 | nt | nt
COc1ccccc1C1c2[nH]c3ccccc3c2C[C@H]2C(=O)N(C3CCN(Cc4ccccc4)CC3)CC(=O)N12 (some centres not stated) | 1 | 0 | -7 | -5 | -29 | 97
CCOCCCNC(=O)c1ccc(N2CCCC2)c(NS(=O)(=O)c2ccc(C)cc2)c1 | 1 | 96* | 4 | -2 | 1 | 94
Cc1ccn2c(CNCC3OCCc4ccccc43)c(C(=O)N3CCCCCC3)nc2c1 (configuration not stated) | -1 | 0 | 5 | -4 | 5 | 103
NC(=O)C1=C[C@H](c2csc3ccccc23)C[C@H](OCCCCO)O1 | 0 | 4 | 0 | -3 | nt | nt
COc1ccc(CC(=O)NCCN2CCOCC2)cc1 | -1 | 32 | -1 | -1 | 3 | 101
Cc1nn(CCCC(=O)Nc2cccnc2)c(C)c1[N+](=O)[O-] | 3 | 2 | 1 | 1 | nt | nt
COC(=O)c1ccc(CSc2nnc(C)n2N)o1 | 0 | 100* | 0 | 3 | nt | nt | GRK2 CP2=-1;FAM quench SP=111
O=C(/C=C/c1ccc(OCCCF)cc1)Nc1ccnc(-c2cccnc2)n1 | 11 | 3 | -2 | -6 | nt | nt
O=C(Nc1cccc(Cl)c1)c1cc(N=Nc2ccc([N+](=O)[O-])cc2Cl)ccc1O | 5 | 46* | -5 | -5 | 4 | 97
N#C/C(=C\c1ccc(-c2ccc([N+](=O)[O-])cc2)o1)C(=O)Nc1nc(-c2cccs2)cs1 | 3 | 4 | -5 | 6 | nt | nt
CC(=O)Nc1ccc(S(=O)(=O)N[C@@H](C)C(=O)OCC(=O)c2ccc(C)cc2)cc1 | 3 | 3 | -3 | nt | nt | nt
O=C(NCC1CCCO1)c1cccc(NC(=O)c2ccco2)c1 (configuration not stated) | 0 | 0 | -2 | 3 | -1 | 111
CNC(=S)Nc1cc(OC)c(NC(=O)c2ccco2)cc1OC | 0 | 0 | -4 | 4 | nt | nt
O=C(NNc1ccccc1C(F)(F)F)c1sccc1Br | 0 | 99* | -1 | -1 | 1 | 95
Cc1ccc2c(c1)C(c1ccc(N3CCOCC3)cc1)=NNC(c1cccs1)=N2 | 4 | 100* | -4 | 11 | 2 | 97
COc1ccc(NC(=O)CSc2ncccn2)cc1S(=O)(=O)N1CCCCC1 | -3 | 1 | -1 | nt | nt | nt
O=[N+]([O-])CC(c1ccccc1)c1c[nH]c2ccccc12 (configuration not stated) | 4 | 1 | -4 | 0 | nt | nt
Cc1ccc([C@H]2C(C(=O)O)=CC[C@@H](c3ccc(C)cc3)N2S(=O)(=O)c2ccc(C)cc2)cc1 | 1 | 0 | -3 | nt | nt | nt
SMILES | NTR1 agonist | GRK2 aptamer HTS | beta cell repl | Platelet DG rel | GRK2 CP1 | Aptamer quench SP | others
C=CCOC(=O)Nc1ccc(Cl)cc1NC(=O)OCC=C | 0 | 7 | -1 | 1 | nt | nt
Cn1c(=O)c2sccc2n2c(CCCC(=O)NCc3ccco3)nnc12 | 1 | 0 | 1 | -19 | nt | nt
CNc1oc(-c2ccco2)nc1C#N | 0 | 0 | -3 | -2 | nt | nt
N#CC1=C(S)N(c2ccccc2)C(c2ccco2)NC1=O (configuration not stated) | 0 | 74* | -3 | -5 | 1 | 101
Cc1ccc(-c2cccc(C3CC=CC4C3C(=O)N(Cc3ccccc3)C4c3ccc4ccccc4c3)c2)cc1 (configuration not stated) | 0 | 0 | -5 | -4 | nt | nt
C=CC[C@@H](CC(=O)N[C@H](CO)Cc1ccccc1)C(=O)N[C@H](COC(=O)[C@@H](CC=C)Cc1ccc(F)cc1)Cc1ccccc1 | 7 | 0 | -2 | nt | nt | nt
COc1cc(/C=N/NC(=O)c2ccoc2C)ccc1O | 1 | 3 | -3 | 12 | nt | nt
CCOc1ccc(NC(=O)c2ccco2)cc1 | -1 | 0 | -5 | 5 | nt | nt
CC(=O)NC(Cc1ccc(C)cc1)C(=O)NC1CCN(S(=O)(=O)c2ccccc2)CC1 (configuration not stated) | -1 | 0 | 0 | -67 | nt | nt
CCCOC(=O)CCCN1C(=O)/C(=C2\SC(=S)N(CCCC(=O)OCCC)C2=O)SC1=S | 0 | 60* | -3 | -1 | 36 | 100
CCOc1ccc(N2C(=O)CC(Sc3nc(CC(C)C)ccc3C#N)C2=O)cc1 (configuration not stated) | 0 | 2 | -3 | -3 | nt | nt
CC1CC(C)CN(C(=O)C(Cc2ccccc2)n2cccc2)C1 (configuration not stated) | 1 | 0 | -1 | -1 | nt | nt
COc1ccc(-c2cn(CCC(=O)O)c(C)n2)cc1 | -1 | 0 | -1 | nt | nt | nt
COc1ccc(-c2noc(CN(C)C(=O)c3ccoc3C)n2)cc1 | 0 | 6 | 0 | 0 | nt | nt
O=C(Nc1ccc2oc(-c3cccnc3)nc2c1)c1ccc2c(c1)OCCO2 | -1 | 60* | -3 | 1 | 7 | 96
COc1ccc(NC(=O)C2CSC(C)(C)N2C=O)cc1 (configuration not stated) | 0 | 75* | -1 | -8 | -3 | 100
O=C(O)c1ccc(N2CCCC2=O)cc1 | 1 | 52* | -1 | -1 | 2 | 91
CCc1noc(C)c1C(=O)Nc1ccc(C(F)(F)F)cc1 | 1 | 2 | -1 | 8 | nt | nt
CCOc1ncccc1C(=O)OCC(=O)Nc1ccc2c(c1)OCO2 | -1 | 0 | -3 | -1 | nt | nt
CCOc1cc(C(=O)OCC(=O)Nc2cccc(S(=O)(=O)NC3=NCCCCC3)c2)cc(OCC)c1OCC | 2 | 0 | -3 | nt | nt | nt
CC(NC(=O)COC(=O)Cc1ccc(-c2ccccc2)cc1)c1ccccc1 (configuration not stated) | 1 | 0 | 0 | 3 | 1 | 22*
